Reference: PubChem BioAssay (NCI)
Values joined by “and” are separate entries in the source; they are usually repeats but may differ in a detail not shown here. Identical values can stand only once. About 79,000 compounds went through this panel and 15% of them were active in at least one assay; those are over-represented in the sample as a whole. Active and inactive are the calls of the source. Cut-off read from the data, not from the text of the source: active = growth inhibition above about 70%; inactive = the rest.

How the values were obtained:
[1] = NCI Yeast Anticancer Drug Screen. Data for the rad50 strain (AID 155);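 note: 0% = growth of vehicle-only cultures of the same strain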; conditions: S. cerevisiae rad50 strain growth inhibition, stronger effect = higher value; at 50.0 µM unless noted
In short: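 Cells are treated with compound, grown, and their growth is then scored against vehicle-only cultures of the same repair-deficient yeast strain.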

[2] = NCI Yeast Anticancer Drug Screen. Data for the mec2-1 strain (AID 157); conditions: S. cerevisiae mec2-1 strain, stronger effect = higher value; at 50.0 µM unless noted
In short: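 Yeast mec2-1 mutant treated with compound. Readout: growth inhibition vs vehicle controls.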

[3] = NCI Yeast Anticancer Drug Screen. Data for the sgs1 mgt1 strain (AID 161);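 note: 0% = growth of cultures given vehicle only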; conditions: S. cerevisiae sgs1 mgt1 strain, stronger effect = higher value; at 50.0 µM unless noted
In short: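 Test agents were incubated with a DNA-repair-mutant yeast strain. Growth was then read and compared against vehicle-treated controls.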

[4] = NCI Yeast Anticancer Drug Screen. Data for the cln2 rad14 strain (AID 165);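 note: 0% = growth equal to vehicle treated cultures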; conditions: S. cerevisiae cln2 rad14 strain, stronger effect = higher value; at 50.0 µM unless noted
In short: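 cln2 rad14 yeast strain; compound exposure; growth inhibition read vs vehicle controls.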

[5] = NCI Yeast Anticancer Drug Screen. Data for the bub3 strain (AID 167); conditions: S. cerevisiae bub3 mutant strain, stronger effect = higher value; at 50.0 µM unless noted
In short: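 Part of a panel of yeast mutants defective in DNA damage repair or cell cycle regulation. Each strain is grown with compound, and inhibition is calculated relative to solvent-treated cultures.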

[6] = NCI Yeast Anticancer Drug Screen. Data for the mlh1 rad18 strain (AID 175); conditions: S. cerevisiae mlh1 rad18 strain growth inhibition, stronger effect = higher value; at 50.0 µM unless noted
In short: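 Yeast w/ defined DNA-repair lesions; compound exposure; growth vs vehicle controls → % inhibition.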

Measured: growth inhibition

CC1(C)CC2(Nc3ccccc3N2)C2=C(O1)C(=O)OC2
inactive: [1] 9.45% | [2] -8.25% | [3] -18.7% | [4] -1.3% | [5] -6.15% | [6] -10.6%

Cc1ccc2c(c1)C(C)(C)C(C)(C)C2(C)C
inactive: [1] 1.5% | [2] -0.8% | [3] -0.05% | [4] 0.4% | [5] 3.8% | [6] -0.1%

CC12CCC(=O)C=C1CCCC2=O (stereo not given)
inactive: [1] -7.6% | [2] -12.3% | [3] -11.6% | [4] -14.7% | [5] -7.75% | [6] -3.4%

CC1(C)SC=C2C1=CSC2(C)C
inactive: [1] 0.2% | [2] 2.1% | [3] -6.35% | [4] -26.2% | [5] 4.6% | [6] -3.65%

COc1ccc(C(NC(N)=O)c2cc3c(cc2OC(C)=O)OCO3)cc1 (stereo not given)
inactive: [1] -7.25% | [2] -1.95% | [3] -6.65% | [4] -9.05% | [5] 5.7% | [6] -0.4%

COc1ccc(NC(=O)C(C)Oc2ccc(OCC3CCCCC3)cc2)cc1 (stereo not given)
inactive: [1] -22.9% | [2] -40.5% | [3] -42% | [4] -26.1% | [5] -56.9% | [6] -29.6%

CC(=O)OC(C#N)c1ccco1 (stereo not given)
inactive: [1] -11.4% | [2] -49.1% | [3] -25.2% | [4] 5.8% | [5] -38.2% | [6] -7.85%

C/C=C/C(=O)Nc1cccc(OC(=O)NC(C)(C)C)c1
inactive: [1] 9.2% | [2] 13.1% | [3] 3.55% | [4] -2% | [5] 18% | [6] 1.65%

O=C1OC(Oc2ccccc2)c2cc3c(cc21)OCO3 (stereo not given)
inactive: [1] 20.4% | [2] -6.05% | [3] 21.3% | [4] 20.6% | [5] 17.9% | [6] 29.5%

CCC(CC)/C(=N/Nc1ccc([N+](=O)[O-])cc1[N+](=O)[O-])C1=CCCCC1
inactive: [1] -8.3% | [2] -12.1% | [3] -5.1% | [4] -24.1% | [5] -7.3% | [6] -15.7%

Cc1cc(-c2ccc(N=Nc3ccc4c(S(=O)(=O)O)cc(S(=O)(=O)O)c(N)c4c3O)c(C)c2)ccc1N=Nc1ccc2c(S(=O)(=O)O)cc(S(=O)(=O)O)c(N)c2c1O
inactive: [1] -137% and -0.25% | [2] -40.7% and -71.1% | [3] -56.4% and -33.9% | [4] -147% and -4.9% | [5] -118% and -26.3% | [6] -49.2% and -11.2%

NC1(CC(=O)O)CCN(Cc2ccccc2)CC1
inactive: [1] 4.05% | [2] 13% | [3] 3.9% | [4] -7.05% | [5] -1.15% | [6] 2.4%

CC1CC(=O)CC(C)(C)N1 (stereo not given)
inactive: [1] -9.4% | [2] -9% | [3] 3.2% | [4] -2.4% | [5] 5.85% | [6] -7.25%

CCOC(=O)C(Cc1ccc(Cl)cc1)(NC(C)=O)C(=O)OCC
inactive: [1] -1.25% | [2] -13.6% | [3] -4.25% | [4] -23.9% | [5] 14.4% | [6] -10.4%

CC1CCC(c2cc(-c3ccccc3)n(-c3ccccc3)n2)CC1 (stereo not given)
inactive: [1] -6.25% | [2] 6.05% | [3] -2.35% | [4] -26.4% | [5] -17.4% | [6] -6.15%

CSc1nc(C)cc(Nc2ccc(O)c(CN3CCCCC3)c2)n1
inactive: [1] 19.4% | [2] -20.3% | [3] -27.3% | [4] 10.4% | [5] -32.6% | [6] 2.6%

CSCCC(Nc1ccc([N+](=O)[O-])cc1[N+](=O)[O-])C(=O)O (stereo not given)
inactive: [1] 9.55% | [2] 7.25% | [3] 34.4% | [4] 18.1% | [5] 17.9% | [6] -18.1%

Cc1ccc(NCC2CC/C(=C\c3ccc(Cl)cc3)C2=O)cc1 (stereo not given)
inactive: [1] -43.8% | [2] -22.8% | [3] -33.4% | [4] -50.5% | [5] -10.2% | [6] -32.3%

N=c1ccccn1C(=O)C1=Cc2cc(Cl)cc(Cl)c2OC1
inactive: [1] -15.6% | [2] 0.75% | [3] -1.85% | [4] -25.8% | [5] 7.65% | [6] -2.25%

COC(=O)C(NC(=O)c1ccccc1)C(c1ccc(Cl)cc1)P(=O)(OC)OC (stereo not given)
inactive: [1] -19.6% | [2] -1% | [3] 12% | [4] 22.2% | [5] -7.85% | [6] -17.9%

OC/C(Br)=C(\Br)CO
inactive: [1] -34.3% | [2] -54.4% | [3] -39.6% | [4] -9.25% | [5] -28.6% | [6] -35.5%

O=C(CC(=O)N1N=C(n2ccc3ccccc32)CC1c1ccccc1)Nc1ccc(Cl)cc1 (stereo not given)
inactive: [1] -25.3% | [2] -7.7% | [3] -16.8% | [4] 7.1% | [5] -4.35% | [6] -5%

Nc1ncc2c(n1)-c1ccccc1OC2
inactive: [1] -29.5% | [2] 2.8% | [3] -12.4% | [4] -1.4% | [5] -20.9% | [6] -10.4%

N#CSC(C(=O)c1ccccc1)c1ccccc1 (stereo not given)
inactive: [2] 60.6%
active: [1] 94.2% | [3] 91.2% | [4] 89% | [5] 95.2% | [6] 91.3%

CN(C)/C=N/NC(=O)/C(C#N)=C/N(C)C
inactive: [1] -26.1% | [2] 2.3% | [3] -8.15% | [4] -24.8% | [5] -45.1% | [6] -42.9%

CCC1NC(=O)C1NC(=O)OC (stereo not given)
inactive: [1] 23.6% | [2] -1.15% | [3] 22.6% | [4] 0.55% | [5] 12.6% | [6] 22.8%

O=C1C(NCCc2cc(Br)c(O)c(Br)c2)=CC(=O)c2ncccc21
inactive: [1] 31.9% | [2] 37% | [3] 33.9% | [4] 18.2% | [5] 34% | [6] 28.4%

CC1(C)CC(O)CC(C)(C)N1
inactive: [1] 2.9% | [2] -8.7% | [3] -1.6% | [4] -2.6% | [5] -1% | [6] 1.9%

Oc1cc2c(cc1-c1cc3c(cc1O)OCO3)OCO2
inactive: [1] -21.1% | [2] -15.3% | [3] -5.15% | [4] -41% | [5] -3.2% | [6] 0.55%

O=C1CCCC/C1=C/C=C/c1ccccc1
inactive: [1] 10.1% | [2] 21.8% | [3] 23.1% | [4] -33.5% | [5] -29.9% | [6] 6.75%

COc1cc(C(=O)c2cc3c(cc2C(=O)O)OCO3)cc(OC)c1OC
inactive: [1] -7.6% | [2] 0.85% | [3] 2.9% | [4] -30.6% | [5] 8.5% | [6] -2.05%

CCCSc1nc(C(=O)O)cc(=O)[nH]1
inactive: [1] -8.9% | [2] -13.8% | [3] -4.8% | [4] -44.2% | [5] -5.1% | [6] -8.15%

O=C(CCCC(=O)N/N=C/c1ccccc1O)N/N=C\c1ccccc1O
inactive: [1] 4.55% | [2] -6.65% | [3] -20.4% | [4] 3.35% | [5] -3.5% | [6] -12.9%

C=C(C)C(C)OC(=O)Nc1ccccc1 (stereo not given)
inactive: [1] 12.7% | [2] -3.05% | [3] -16.1% | [4] 7.4% | [5] -3.95% | [6] -37.5%

C[N+](C)(C)CC1CCC/C1=N\OC(=O)c1ccccc1 (stereo not given)
inactive: [1] -17.8% | [2] 1.85% | [3] 11.8% | [4] 12.8% | [5] 14.2% | [6] -2.7%

Oc1ccccc1-c1cc(-c2ccccc2)nc(NCCCNc2nc(-c3ccccc3)cc(-c3ccccc3O)n2)n1
inactive: [1] -11.2% | [2] 8% | [3] -5.3% | [4] -14.8% | [5] 35% | [6] 14.2%

CCCCCCCC(=O)C1C(=O)OC(C)(C)OC1=O
inactive: [1] 9.65% | [2] -6.45% | [3] -7.85% | [4] 9.65% | [5] -0.5% | [6] -7.15%

O=[N+]([O-])c1ccc(Sc2ncnc3c2ncn3C2OC(CO)C(O)C2O)c2nonc12 (stereo not given)
inactive: [1] 3.05% | [2] -12.4% | [3] -2.4% | [4] 16.1% | [5] -2.95% | [6] 33.2%

CCO[C@@H]1OC(=O)[C@H]2C(c3ccccc3)=NO[C@@H]12
inactive: [1] -13.2% | [2] -22.4% | [3] -9.7% | [4] 7.55% | [5] 13.7% | [6] -4.15%

O=C(O)c1c(-c2nccc3ccccc23)[nH]c(-c2ccccc2)c1S(=O)(=O)O
inactive: [1] -23.1% | [2] 5.7% | [3] -18.9% | [4] -35.3% | [5] -24.4% | [6] 21.6%
